# Laboratory results published in the supplement of paper PMC10646978.
# ± gives the standard deviation.
# What was measured:
# Conditions in all cases: modulator concentration 10 µM
# [1] = system: RAW-Dual (murine macrophage reporter line); assay: NF-kB reporter (SEAP) activity fold change vs agonist alone; higher = enhanced NF-kB activity
# In short: (§1)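 In 384-well plates holding 50 000 RAW-Dual murine macrophage reporter cells per well, compound at 10 μM final was pre-incubated for 1 hour at 37 °C, after which a PRR agonist was added overnight. Supernatant SEAP read with QUANTI-Blue at 620 nm absorbance reported NF-κB, and Lucia luciferase read with QUANTI-Luc luminescence reported IRF. Fold change values come from dividing each reporter signal by the mean of agonist-only control wells on the same plate, averaged over replicate plates with propagated errors.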
# [2] = system: RAW-Dual (murine macrophage reporter line); assay: IRF reporter (Lucia luciferase) activity fold change vs agonist alone; higher = enhanced IRF activity
# In short: as §1
# [3] = system: RAW-Dual (murine macrophage reporter line); assay: viability score (confluency relative to resting cells, overnight) (fraction); higher = more viable, active = viable (0.7 or more)
# In short: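 Compound was added at a final 10 μM to RAW-Dual macrophages in 384-well plates and left overnight. Confluency was imaged with IncuCyte, and two masks were generated in IncuCyte software over all imaged wells. Each viability score is confluency relative to resting cells, and a compound met the cutoff only when both masks were above 70% of resting cells.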
# [4] = agonist: CpG ODN 1826 0.5 ug/mL
compound,measurement,setting,value
N#Cc1cc2c(nc1N1CC(Cn3nc(C4CC4)ccc3=O)C1)CCC2,NF-kB reporter,[1]; [4],1.44 ± 0.078
same,NF-kB reporter,[1]; agonist: LPS 0.1 ug/mL,1.21 ± 0.099
same,NF-kB reporter,[1]; agonist: MPLA […],1.63 ± 0.24
same,IRF reporter,[2]; agonist: 3'3'-cGAMP 10 ug/mL,0.866 ± 0.12
same,IRF reporter,[2]; agonist: LPS 0.1 ug/mL,1.03 ± 0.17
same,IRF reporter,[2]; agonist: MPLA […],1.18 ± 0.34
same,viability score,[3],0.946 (active)
CCN(CC)C(=O)N1CCN(C)CC1 [Prestw-284],NF-kB reporter,[1]; [4],1.02 ± 0.063
same,NF-kB reporter,[1]; agonist: LPS 0.1 ug/mL,1.03 ± 0.064
same,NF-kB reporter,[1]; agonist: MPLA […],0.96 ± 0.062
same,IRF reporter,[2]; agonist: 3'3'-cGAMP 10 ug/mL,0.974 ± 0.034
same,IRF reporter,[2]; agonist: LPS 0.1 ug/mL,1.41 ± 0.24
same,IRF reporter,[2]; agonist: MPLA […],1.28 ± 0.14
same,viability score,[3],0.99 (active)
CC(=O)NC(Cc1c[nH]c2ccccc12)C(=O)O (stereo unspecified),NF-kB reporter,[1]; [4],1.09 ± 0.27
same,NF-kB reporter,[1]; agonist: LPS 0.1 ug/mL,1.09 ± 0.083
same,NF-kB reporter,[1]; agonist: MPLA […],0.978 ± 0.063
same,IRF reporter,[2]; agonist: 3'3'-cGAMP 10 ug/mL,0.969 ± 0.042
same,IRF reporter,[2]; agonist: LPS 0.1 ug/mL,1.33 ± 0.14
same,IRF reporter,[2]; agonist: MPLA […],1.3 ± 0.13
same,viability score,[3],0.995 (active)
COC(=O)Nc1nc2cc(C(=O)c3cccs3)ccc2[nH]1 [Prestw-100],NF-kB reporter,[1]; [4],2.4 ± 0.14
same,NF-kB reporter,[1]; agonist: LPS 0.1 ug/mL,1.31 ± 0.094
same,NF-kB reporter,[1]; agonist: MPLA […],1.98 ± 0.13
same,IRF reporter,[2]; agonist: 3'3'-cGAMP 10 ug/mL,0.101 ± 0.0035
same,IRF reporter,[2]; agonist: LPS 0.1 ug/mL,1.86 ± 0.18
same,IRF reporter,[2]; agonist: MPLA […],2.05 ± 0.19
same,viability score,[3],0.715 (active)
O=C(NCC(O)Cn1ccccc1=O)c1ccc(Cl)s1 (stereo unspecified),NF-kB reporter,[1]; [4],0.94 ± 0.1
same,NF-kB reporter,[1]; agonist: LPS 0.1 ug/mL,0.869 ± 0.087
same,NF-kB reporter,[1]; agonist: MPLA […],1.01 ± 0.087
same,IRF reporter,[2]; agonist: 3'3'-cGAMP 10 ug/mL,1.02 ± 0.047
same,IRF reporter,[2]; agonist: LPS 0.1 ug/mL,1.41 ± 0.09
same,IRF reporter,[2]; agonist: MPLA […],1.46 ± 0.12
same,viability score,[3],1 (active)
Cc1cc(Cl)ccc1OCCCC(=O)NO,NF-kB reporter,[1]; [4],0.745 ± 0.091
same,NF-kB reporter,[1]; agonist: LPS 0.1 ug/mL,0.794 ± 0.039
same,NF-kB reporter,[1]; agonist: MPLA […],1.19 ± 0.028
same,IRF reporter,[2]; agonist: 3'3'-cGAMP 10 ug/mL,0.234 ± 0.014
same,IRF reporter,[2]; agonist: LPS 0.1 ug/mL,0.449 ± 0.084
same,IRF reporter,[2]; agonist: MPLA […],0.553 ± 0.12
same,viability score,[3],0.986 (active)
COC(=O)C1=C(C)N(C)C(C)=C(C(=O)OC)C1c1ccc(-c2ccccc2)cc1,NF-kB reporter,[1]; [4],0.873 ± 0.069
same,NF-kB reporter,[1]; agonist: LPS 0.1 ug/mL,0.943 ± 0.057
same,NF-kB reporter,[1]; agonist: MPLA […],0.939 ± 0.06
same,IRF reporter,[2]; agonist: 3'3'-cGAMP 10 ug/mL,0.989 ± 0.03
same,IRF reporter,[2]; agonist: LPS 0.1 ug/mL,1.06 ± 0.16
same,IRF reporter,[2]; agonist: MPLA […],0.905 ± 0.19
same,viability score,[3],1 (active)
COc1ccc(C=Nn2cc(-c3ccc(Cl)cc3)nc2N=Cc2cc(Br)cc(Br)c2O)cc1,NF-kB reporter,[1]; [4],0.863 ± 0.068
same,NF-kB reporter,[1]; agonist: LPS 0.1 ug/mL,0.919 ± 0.067
same,NF-kB reporter,[1]; agonist: MPLA […],0.874 ± 0.094
same,IRF reporter,[2]; agonist: 3'3'-cGAMP 10 ug/mL,0.883 ± 0.037
same,IRF reporter,[2]; agonist: LPS 0.1 ug/mL,1.08 ± 0.14
same,IRF reporter,[2]; agonist: MPLA […],1.07 ± 0.23
same,viability score,[3],1.02 (active)
N[C@H](Cc1ccccc1)C(=O)O,NF-kB reporter,[1]; [4],0.958 ± 0.074
same,NF-kB reporter,[1]; agonist: LPS 0.1 ug/mL,1.05 ± 0.052
same,NF-kB reporter,[1]; agonist: MPLA […],0.958 ± 0.025
same,IRF reporter,[2]; agonist: 3'3'-cGAMP 10 ug/mL,0.895 ± 0.076
same,IRF reporter,[2]; agonist: LPS 0.1 ug/mL,0.988 ± 0.049
same,IRF reporter,[2]; agonist: MPLA […],1.11 ± 0.14
same,viability score,[3],1 (active)
CC1=CC(=NS(=O)(=O)c2ccc(C)cc2)C=C(Cl)C1=O,NF-kB reporter,[1]; [4],0.635 ± 0.068
same,NF-kB reporter,[1]; agonist: LPS 0.1 ug/mL,0.706 ± 0.038
same,NF-kB reporter,[1]; agonist: MPLA […],0.68 ± 0.062
same,IRF reporter,[2]; agonist: 3'3'-cGAMP 10 ug/mL,0.451 ± 0.02
same,IRF reporter,[2]; agonist: LPS 0.1 ug/mL,0.611 ± 0.04
same,IRF reporter,[2]; agonist: MPLA […],0.428 ± 0.038
same,viability score,[3],0.89 (active)
c1ccc(CNc2nc(N3CCOCC3)nc(N3CCOCC3)n2)cc1,NF-kB reporter,[1]; [4],0.882 ± 0.24
same,NF-kB reporter,[1]; agonist: LPS 0.1 ug/mL,0.947 ± 0.079
same,NF-kB reporter,[1]; agonist: MPLA […],0.987 ± 0.081
same,IRF reporter,[2]; agonist: 3'3'-cGAMP 10 ug/mL,0.758 ± 0.027
same,IRF reporter,[2]; agonist: LPS 0.1 ug/mL,1.09 ± 0.12
same,IRF reporter,[2]; agonist: MPLA […],1.24 ± 0.21
same,viability score,[3],0.991 (active)
O=C(NCCCc1cnc2ncnn2c1)c1cccc2ccccc12,NF-kB reporter,[1]; [4],0.88 ± 0.039
same,NF-kB reporter,[1]; agonist: LPS 0.1 ug/mL,0.857 ± 0.071
same,NF-kB reporter,[1]; agonist: MPLA […],1.06 ± 0.059
same,IRF reporter,[2]; agonist: 3'3'-cGAMP 10 ug/mL,1.02 ± 0.057
same,IRF reporter,[2]; agonist: LPS 0.1 ug/mL,1.23 ± 0.14
same,IRF reporter,[2]; agonist: MPLA […],1.45 ± 0.39
same,viability score,[3],0.98 (active)
CC(C)(C)CC(=O)Nc1nc2ccc(S(C)(=O)=O)cc2s1,NF-kB reporter,[1]; [4],0.987 ± 0.12
same,NF-kB reporter,[1]; agonist: LPS 0.1 ug/mL,1.19 ± 0.068
same,NF-kB reporter,[1]; agonist: MPLA […],1.25 ± 0.12
same,IRF reporter,[2]; agonist: 3'3'-cGAMP 10 ug/mL,0.787 ± 0.033
same,IRF reporter,[2]; agonist: LPS 0.1 ug/mL,0.831 ± 0.11
same,IRF reporter,[2]; agonist: MPLA […],0.779 ± 0.23
same,viability score,[3],0.948 (active)
